D2 PAM-1 = Beta-Arrestin HTS for Positive Allosteric Modulators of the Human D2 Dopamine Receptor: Potentiators; DiscoveRx D2 beta-arrestin cells, luminescence, 90 min; 100% = 57 uM dopamine signal; potentiation, % (no concentration beside the values); 360,000 compounds, 0.23% hits; AID 624464, 2012; in the data active means potentiation above about 50%
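D2 cells co-treated with compound plus 50 nM dopamine (EC20) for 90 min at 37 deg C to detect potentiation. Beta-arrestin recruitment was read as enzyme-fragment luminescence after 1 h at ambient temperature. Full response was set by 57 uM dopamine.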
D2 ag-1 = HTS Assay for Allosteric Agonists of the Human D2 Dopamine Receptor: Primary Screen for Agonists. D(2) dopamine receptor (Homo sapiens), P14416. HEK293 T-REx D2 cells, calcium flux agonist mode. activation, % at 2 µM. 340,000 compounds, 0.53% hits. AID 485358, 2010;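 active means activation over 3 SD above normal in the single-dose calcium agonist read, cut at about 30% in these data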; further: 0% is about no effect
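HEK293 Trex D2 cells, tetracycline-induced, o/n 30 C 5% CO2; no-wash Ca dye, RT 30–90 min; 10-cycle baseline, 23 nl cpd added, kinetic Ca read 180 s; agonist hits = positive Ca response.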
D2 ag-2 = Beta-Arrestin HTS for Positive Allosteric Modulators of the Human D2 Dopamine Receptor: Agonists | D(2) dopamine receptor (Homo sapiens), P14416 | DiscoveRx PathHunter D2 beta-arrestin, luminescence, 90 min; 100% = 57 uM dopamine signal | activation, % (concentration not given with the values) | 360,000 compounds, 0.084% hits; in the data active means activation above about 40%
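DiscoveRx PathHunter D2 beta-arrestin cells (2,100/well) attached overnight, then compound-stimulated 90 min at 37 C in HBSS/10 mM HEPES/0.1% Tween-20 buffer; beta-galactosidase complementation read by luminescence after 1 h at ambient temperature. Dopamine 57 uM final (EC100) as control.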
D2 antag = HTS Assay for Allosteric Antagonists of the Human D2 Dopamine Receptor: Primary Screen for Antagonists. AID 485344, 2010. inhibition, % at 10 µM. D(2) dopamine receptor (Homo sapiens), P14416. 340,000 compounds, 2% hits. HEK293 TREx D2 cells, calcium flux, dopamine EC80; in the data active means inhibition above about 30%; inactive means below that, where a call was filed; further: 0% is about no effect
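Read-out: kinetic calcium fluorescence (1 cycle/s) in inducible HEK293 T-REx D2 cells after an EC80 dopamine addition that followed 180 s compound preincubation. Loss of the dopamine response indicates antagonism.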
B2AR arrestin = qHTS assay of beta-arrestin-biased ligands of beta2-adrenergic receptor; beta-arrestin recruitment to beta2AR, cell-based reporter; 330,000 compounds, 0.02% hits; Potency, µM (highest dose often 46.1 µM), for the others: at the highest dose activation, hits mostly activators; Beta-2 adrenergic receptor (Homo sapiens), P07550; active means well fitted activation curve with a large enough effect;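 further: potency means the concentration at half of the fitted maximal effect; 0% = DMSO controls and full agonism = EC100 isoproterenol or metaproterenol; nearly all actives have a fitted effect of over 65% in size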
Target sequence (P07550 whole entry, looked up): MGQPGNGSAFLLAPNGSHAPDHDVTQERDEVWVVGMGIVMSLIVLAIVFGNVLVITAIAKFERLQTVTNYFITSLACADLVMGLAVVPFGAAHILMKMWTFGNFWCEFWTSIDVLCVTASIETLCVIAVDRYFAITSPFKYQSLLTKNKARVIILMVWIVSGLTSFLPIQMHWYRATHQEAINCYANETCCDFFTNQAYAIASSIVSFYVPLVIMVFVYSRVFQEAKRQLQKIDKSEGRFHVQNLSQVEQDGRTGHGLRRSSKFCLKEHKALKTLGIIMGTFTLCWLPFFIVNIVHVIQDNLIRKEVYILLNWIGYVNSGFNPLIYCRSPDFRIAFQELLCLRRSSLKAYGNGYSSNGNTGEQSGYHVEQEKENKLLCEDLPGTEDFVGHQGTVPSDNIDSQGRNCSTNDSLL
D2 PAM-2 = HTS Assay for Positive Allosteric Modulators of the Human D2 Dopamine Receptor: Primary Screen for Potentiators; D(2) dopamine receptor (Homo sapiens), P14416; HEK293 T-REx D2, calcium flux, EC20 dopamine potentiation; potentiation, % at 10 µM; 340,000 compounds, 0.34% hits; AID 485347, 2010;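 active means potentiation over 3 SD above the plate norm, cut at about 30% in these data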; further: 0% is about no effect
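Calcium flux readout, no-wash dye, 1 read/s. Inducible HEK293 Trex D2 line, overnight 30 C. Compound alone 180 s (agonist flags), then EC20 dopamine, another 180 s to score potentiation.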
* marks the source's active call; other numbers are inactive results. Shown are actives, neighbours in structure and some others; about 2.4% of the full set was active somewhere.

Results for Nc1c(C(=O)Nc2ccc(F)cc2)sc2nc(-c3cccs3)cc(C(F)(F)F)c12 ?
D2 PAM-2: -6

Results for CC(=O)c1cccc(NC(=O)N[C@@H](CC(C)C)C(=O)O)c1 ?
D2 PAM-1: -12; D2 ag-1: 1; D2 ag-2: -2; D2 antag: 33*; B2AR arrestin: 0%; D2 PAM-2: 6

What do the screens show for `O=C(O)C1CC=CCC1C(=O)NCc1cn2ccccc2n1` (centres undefined)?
D2 PAM-1: -1; D2 ag-1: -1; D2 ag-2: 1; D2 antag: 0; B2AR arrestin: 3%; D2 PAM-2: 0

Results for Cc1ccccc1CN1CCC(Oc2ccc(C(=O)N3CCCC3)cc2)CC1 ?
D2 PAM-1: -29; D2 ag-1: 0; D2 ag-2: -3; D2 antag: -16; B2AR arrestin: -1%; D2 PAM-2: 12

How did O=C(C1CC1)N1CCN=C1SCc1ccccc1Cl do in these assays?
D2 PAM-1: -11; D2 ag-1: -1; D2 ag-2: -3; D2 antag: 35*; B2AR arrestin: 0%; D2 PAM-2: 4

What do the screens show for `O=[N+]([O-])c1ccc(C=CC=Cc2ccccc2)cc1`?
D2 PAM-1: -4; D2 ag-2: 1

What do the screens show for `O=c1cc(-c2ccccc2)n2c(SCc3ccc(F)cc3)nnc2[nH]1`?
D2 ag-1: 0; D2 PAM-2: -3

Results for N/C(=N\OC(=O)c1ccc2c(c1)OCO2)c1cccc([N+](=O)[O-])c1 ?
D2 PAM-1: inconclusive; D2 ag-1: 0; D2 ag-2: 10; D2 antag: 3; B2AR arrestin: 0%; D2 PAM-2: -9

How did COc1ccc(Cc2nnc(SCC(=O)N(C)c3ccccc3)o2)cc1 do in these assays?
D2 PAM-1: -3; D2 ag-1: -1; D2 ag-2: 4; D2 antag: 66*; B2AR arrestin: 1%; D2 PAM-2: 2

Results for CC(C)(C)c1ccc(C(=O)NCc2nnc(SCC(=O)NC3CCCC3)o2)cc1 ?
D2 PAM-1: 4; D2 ag-1: 0; D2 ag-2: -3; D2 antag: -6; B2AR arrestin: 0%; D2 PAM-2: 16

How did Cc1cc(C)cc(NC(=O)[C@H](NC(=O)[C@@H]2Cc3ccccc3CN2)c2ccccc2)c1 do in these assays?
D2 PAM-1: -21; D2 ag-1: 0; D2 ag-2: -3; D2 antag: 40*; B2AR arrestin: 12%; D2 PAM-2: -20

How did O=C(NCCN1CCCCC1)Nc1cccc(C(F)(F)F)c1 do in these assays?
D2 PAM-1: -14; D2 ag-1: 0; D2 ag-2: -6; D2 antag: 20; B2AR arrestin: 0%; D2 PAM-2: -18

How did COc1ccc(S(=O)(=O)N2CCCCCC2)cc1C(=O)OCC(=O)NC(C)(C)C do in these assays?
D2 PAM-1: -2; D2 ag-1: 1; D2 ag-2: 1; D2 antag: 6; B2AR arrestin: 0%; D2 PAM-2: -2

How did Cc1ccc(C)c2[nH]c(=O)c(CN(Cc3cccs3)C(=S)NCc3ccco3)cc12 do in these assays?
D2 PAM-1: -8; D2 ag-1: 2; D2 ag-2: 0; D2 antag: 53*; B2AR arrestin: -1%; D2 PAM-2: 6

What do the screens show for `CC(C)N1CCc2c(sc(NC(=O)Cc3ccccc3)c2C(N)=O)C1`?
D2 PAM-1: -14; D2 ag-1: 0; D2 ag-2: -1; D2 antag: 40*; B2AR arrestin: 0%; D2 PAM-2: -20

What do the screens show for `COc1ccc(CN2CCN(Cc3ccco3)CC2)cc1`?
D2 PAM-1: -10; D2 ag-2: 0; B2AR arrestin: 0%

How did COc1ccc(CCn2c(=N)c(S(=O)(=O)c3ccc(C)cc3)cc3c(=O)n4ccccc4nc32)cc1 do in these assays?
D2 PAM-1: -6; D2 ag-1: 3; D2 ag-2: 1; D2 antag: -7; B2AR arrestin: 0%; D2 PAM-2: -1

How did CCCOC(=O)c1cc(-c2ccc(C=O)o2)ccc1Cl do in these assays?
D2 PAM-1: 1; D2 ag-1: -2; D2 ag-2: 0; D2 antag: 31*; B2AR arrestin: 0%; D2 PAM-2: 0

Results for O=C(COC(=O)c1ccc(S(=O)(=O)NCc2ccco2)cc1)NCc1ccc(F)cc1 ?
D2 PAM-1: -1; D2 ag-1: 0; D2 ag-2: 4; D2 antag: -11; B2AR arrestin: 0%; D2 PAM-2: 64*

How did CCCn1nnnc1NCc1ccc(C(C)C)cc1 do in these assays?
D2 PAM-1: -37; D2 ag-1: -1; D2 ag-2: -1; D2 antag: 34*; B2AR arrestin: 0%; D2 PAM-2: 1

Results for COc1ccccc1NC(=O)CSc1nnc(CNC(=O)c2cccs2)o1 ?
D2 PAM-1: -7; D2 ag-1: -1; D2 ag-2: -10; D2 antag: -5; B2AR arrestin: 0%; D2 PAM-2: 1

What do the screens show for `Cc1cccc2cc(CN(CC3CCCO3)C(=S)Nc3ccccc3)c(=O)[nH]c12` (centres undefined)?
D2 PAM-1: -13; D2 ag-1: 0; D2 ag-2: -2; D2 antag: -1; B2AR arrestin: -1%; D2 PAM-2: -3

How did O=C(Nc1c[nH]c2c(Cl)cccc2c1=O)N1CCN(c2ccccn2)CC1 do in these assays?
D2 PAM-1: -3; D2 ag-1: -1; D2 ag-2: -1; D2 antag: -3; B2AR arrestin: -1%; D2 PAM-2: 14

Results for CCN(Cc1nc(-c2ccc(OC)c(OC)c2)no1)C(=O)c1ccc2c(c1)OCO2 ?
D2 PAM-1: -10; D2 ag-1: 0; D2 ag-2: -3; D2 antag: 37*; B2AR arrestin: 0%; D2 PAM-2: 3

How did Cc1nn(CC(=O)NCc2ccco2)c(=O)c2cc3ccccc3n12 do in these assays?
D2 ag-1: 0; D2 PAM-2: -10

What do the screens show for `COc1ccccc1NC(=O)CNC(c1ccccc1)c1ccccc1`?
D2 PAM-1: -6; D2 ag-1: -1; D2 ag-2: -3; D2 antag: 36*; B2AR arrestin: 0%

Results for COc1ccc(NC(=O)CN2C(=O)CC(C)S(=O)(=O)c3ccccc32)cc1 (centres undefined) ?
D2 PAM-1: 5; D2 ag-1: 0; D2 ag-2: 6; D2 antag: -2; B2AR arrestin: -1%; D2 PAM-2: -4

Screening data: PubChem, National Center for Advancing Translational Sciences (NCATS)
